Hits are enriched below; roughly 19% of the tested compounds scored in any of these assays.
TDP1 cell noCPT – qHTS for Inhibitors of human tyrosyl-DNA phosphodiesterase 1 (TDP1): qHTS in cells in absence of CPT; DT40 Tdp1-/- hTDP1 cells, no CPT, ATP luminescence, 48 h; Potency, µM (highest dose often 46.2 µM), without a hit: at the top dose activity change, negative = growth inhibition, hits mostly inhibitors; 420,000 tested, 15% active; AID 686978, 2013; further: potency means the concentration at half of the fitted maximal effect; nearly all actives have a fitted effect of over 55% in size
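Seeded 400 DT40-hTDP1 cells/well (vehicle DMSO, no 20 nM CPT); pinned compounds; ≥48 hr at 37 °C; CellTiter-Glo luminescence as viability measure.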
HT1080 IDH1KD tx – kills HT-1080 cells with IDH1 knockdown; HT-1080 IDH1 knockdown viability, ATP luminescence, 48 h; Potency, µM (top dose mostly 46.1 µM), without a hit: at the top dose activity, negative = toxicity, hits mostly cytotoxic; 360,000 tested, 2% active; AID 686971;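 further: potency means the concentration at half of the fitted maximal effect; 0% = DMSO wells and -100% = cell-free medium wells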
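Knockdown cells (IDH1KD HT-1080) received compounds 2 h after plating at 750 cells/well and were kept 48 h at 37 °C in 5% FBS RPMI. A CellTiter-Glo luminescence read gave % activity for curve fitting.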
TDP1 cell CPT – DT40-hTDP1 cell growth loss with CPT | 420,000 tested, 12% active | AID 686979 | Potency, µM (highest dose often 46.2 µM), for inactives: at the top dose activity change, negative = growth inhibition, most hits filed as inhibitors | chicken DT40 Tdp1-/-;hTDP1 cells + 20 nM CPT, ATP luminescence, 48 h; further: potency means the concentration at half of the fitted maximal effect; nearly all actives have a fitted effect of over 55% in size
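Chicken DT40 Tdp1-/- cells complemented with human TDP1, 400 cells/well, exposed to compounds plus 20 nM camptothecin for at least 48 h at 37 C; viability read as ATP content by CellTiter-Glo luminescence.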
uPA generation – blocks generation of uPA at the cell surface; cell surface uPA generation assay, qHTS; Potency, µM (titrated, usually from 38.3 µM), without a hit: at the highest dose activity change, negative = inhibition, usual class: inhibitors; 330,000 tested, 0.31% active; active means well fitted inhibition curve with a large enough effect; inconclusive means small, poorly fitted or top-dose-only effect; inactive means no such curve, though single readings can be large or run the other way; tested in mouse RAW 264.7 cells; further: potency means the concentration at half of the fitted maximal effect; nearly all actives have a fitted effect of over 55% in size
IL1B secr inh – inflammasome signaling inhibition, IL-1 beta readout | THP-1 LPS/ATP IL-1B secretion, AlphaLISA, 16 h; stronger effect = lower value | activity change, % at 57.5 µM | 360,000 tested, 4.7% active | AID 743279; in the data active means activity change below about -50%; inconclusive means mostly about -30% to -49%
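THP-1 cells pretreated 1 hr with compounds (up to 57.5 uM final), then stimulated with LPS (250 ng/mL final) plus ATP (1.25 mM final); secreted IL-1B measured by AlphaLISA after 16 hr, decreased signal indicating inhibition.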
HT1080-NT tox – kills 2HG-producing HT-1080-NT fibrosarcoma cells; HT-1080-NT fibrosarcoma viability, CellTiter-Glo ATP luminescence, 48 h; Potency, µM (doses to about 46.1 µM), for inactives: at the highest dose activity, negative = less viability, actives largely listed as cytotoxic; 360,000 tested, 1.6% active;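 further: NT is the 2HG producing partner of a matched IDH1 knockdown line; potency means the concentration at half of the fitted maximal effect; 0% = DMSO-treated cells and -100% = media-only wells without cells; nearly all actives have a fitted effect of over 55% in size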
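A 48-hour cytotoxicity screen used HT-1080-NT cells plated 2 hours before compound delivery. ATP-based CellTiter-Glo luminescence measured viability, normalized to DMSO and no-cell controls.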
* = called active by the depositor; ? = inconclusive; nt = not tested or not shown; [ ] = dose if it differs, or a comment. Unless noted, the call rests on the fitted dose curve; in most records, active means well fitted curve in the direction sought with a large enough effect; inconclusive means small, poorly fitted or top-dose-only effect, or another doubt; inactive means no such curve, though single readings can be large; an effect the other way counts as inactive or inconclusive. Unless noted, on the % scale 0 is the no-effect control and ±100 the full control effect.

SMILES	TDP1 cell noCPT	HT1080 IDH1KD tx	TDP1 cell CPT	uPA generation	IL1B secr inh	HT1080-NT tox
CC(=NNC(=S)N1CC2CCC(CC2)C1)c1ccccn1	0.018µM*	-17%	0.0082µM*	nt	41	-23%
C[C@@H]1CN(Cc2ccc3c(c2)CN(Cc2cccc(O)c2)CCO3)C[C@H](C)O1	?	nt	-1%[9.04 µM]	nt	nt	nt
CC[C@]12c3[nH]c4ccc(OC)cc4c3CCN1C(=O)C(CC(=O)NCc1ccc(OC)c(OC)c1)C[C@@H]2C(=O)N1CCN(C(=O)C2CC2)CC1 (some centres not stated)	-15%	6%	-22%	10%	-5	5%
C/C=C(\C)C(=O)NCCN1Cc2ccccc2OC(c2ccccc2OC)C1 (configuration not stated)	-27%	nt	-7%[9.04 µM]	nt	nt	nt
N#Cc1c(N2CCN(C(=O)c3ccccc3)CC2)nc(-c2ccccc2)c2c1CCCC2	?	?	?	0%	?	?
O=C(CSCc1ccc(F)cc1)N1CCN(c2ccc(Cl)cc2)CC1	21µM*	nt	16µM*	nt	nt	nt
CCCN1CCN(CCCNC(=O)C(CC)n2nc(C)c3sc4ccccc4c3c2=O)CC1 (configuration not stated)	2%	0%	-26%	-6%	0	-25%
COc1cc(N(C)C)c([N+](=O)[O-])cc1C(=O)N1CCOCC1	18%	-1%	-1%	4%	-9	6%
COc1ccc(-n2c(C)cc(C(=O)CCl)c2C)cc1	1.8µM*	15µM*	1.5µM*	?	-77*	?
CC1(C(=O)Nc2cccc(NS(C)(=O)=O)c2)Cc2c(-c3ccc(C(N)=O)cc3)ccnc2O1 (configuration not stated)	-5%	13%	-16%	nt	19	7%
Cc1ccc(C(O)c2ncc(-c3ccc(Cl)cc3)[nH]2)c(C)c1 (configuration not stated)	16µM*	?	?	nt	8	?
Cc1ccc(C)c(N2CCN(c3ccc(NC(=O)c4cccs4)cc3C(=O)O)CC2)c1	?	nt	-23%	nt	nt	nt
O=C(CSCc1ccccc1Br)N/N=C/c1ccc(OCC(=O)N2CCCCC2)cc1	2.9µM*	10%	-7%	4%	0	8%
O=C(CSc1ncnc2c1cnn2CCc1ccccc1)Nc1cccc(C(F)(F)F)c1	23µM*	?	?	6%	-13	?
CCOC(=O)c1cc(-c2ccccc2)n(CC(=O)Nc2ccc(OC)cc2OC)c1C	?	nt	16µM*	nt	nt	nt
COc1ccc(C(=O)Nc2ccccc2N2CCOCC2)cc1[N+](=O)[O-]	?	-2%	-15%	6%	-1	0%
CCOC(=O)C1=C(C)N=c2s/c(=C\c3ccncc3)c(=O)n2C1c1ccc2c(c1)OCO2 (configuration not stated)	?	-11%[9.24 µM]	?	-15%	-67*	?
Cc1cc(NC(=O)CSCC(=O)N2CCN(c3cccc(C)c3C)CC2)no1	-28%	2%	?	2%	18	4%
Cc1ccn2c(Nc3ccc(F)cc3)c(-c3ccc(C)o3)nc2c1	?	nt	16µM*	nt	nt	nt
Cc1ccccc1-c1cc2nc(NCc3ccccc3F)n(C)c(=O)c2s1	6.5µM*	?	7.3µM*	nt	?	?
COc1ccc2c(O)c(-c3c(C)cc(C)cc3C)c(=O)[nH]c2c1	?	3%	1%	1%	nt	21%
N#Cc1cccc(-c2cncnc2-n2ccnc2)c1	15%	nt	6%	nt	nt	nt
COc1cc(SC)ccc1C(=O)Nc1ncc(Cl)cc1Cl	6%	10%	-2%	6%	-11	-3%
CCOC(=O)N1CCN(S(=O)(=O)c2ccc(OC)c(Cl)c2Cl)CC1	13µM*	-8%	?	2%	-3	-9%
CC[C@]1(c2ncc[nH]2)Cc2ccccc2O1	24µM*	nt	?	nt	nt	nt
SMILES	TDP1 cell noCPT	HT1080 IDH1KD tx	TDP1 cell CPT	uPA generation	IL1B secr inh	HT1080-NT tox
COc1ccc(C(c2nnnn2C2CCCC2)N2CCC(C)CC2)cc1 (configuration not stated)	23µM*	-7%	?	13%	-17	-10%
Cc1ccc(-n2nc(C(=O)N3CCN(c4ccccc4F)CC3)c3c4ccccc4n(C)c3c2=O)cc1	-6%	nt	-27%	nt	nt	nt
Cc1ccc2oc(=O)c(/C=C(\O)c3sc(C)nc3C)nc2c1	23µM*	0%	?	-12%	24	2%
COc1ccc2c(c1OC)C(=O)OC2Nc1nc(-c2cccc([N+](=O)[O-])c2)cs1 (configuration not stated)	-1%	1%	2%	-6%	-9	1%
N#CC1=C(N)Oc2cc(O)c(C=Nc3ccccc3)cc2C1c1ccccc1 (configuration not stated)	?	?	-18%	0%	9	?
Cc1ccc(CN2CCC(C(=O)Nc3ccc(Oc4cccnc4)cc3)CC2)cc1	16µM*	-26%	18µM*	-24%	5	-8%
CS(=O)(=O)N(CC(=O)N1CCOCC1)c1cc(Cl)ccc1Cl	4%	8%	-5%	-24%	6	13%
COc1cc(C)ccc1S(=O)(=O)NC(=O)C1(C)CCN1C(=O)Cc1ccccc1Cl (configuration not stated)	2%	9%	-9%	nt	0	14%
CCN(c1ccc2c(c1)OCO2)S(=O)(=O)c1cc2c(cc1Br)CCN2C(=O)C1CC1	21µM*	9%	16µM*	-3%	8	-3%
O=C(C1CCCN(S(=O)(=O)c2ccccc2)C1)N1CCN(c2ccccc2)CC1 (configuration not stated)	?	-3%	?	1%	-6	0%
COc1ccc(S(=O)(=O)Nc2ccc(O)c3ccccc23)cc1	4.6µM*	-21%	3.3µM*	-10%	13	-1%
O=C(CN1CCN(S(=O)(=O)c2ccc(F)c(Cl)c2)CC1)N1CCc2ccccc21	?	2%	?	-1%	13	1%
O=C1COC(c2ccccc2)=CN1Cc1ccccc1	-11%	1%	-17%	-1%	-2	2%
COc1ccc(CCNC(=O)Cn2c(=O)n(-c3cc(OC)c(OC)c(OC)c3)c(=O)c3ccccc32)cc1OC	2%	nt	-3%	nt	nt	nt
COc1ccc(C(=O)CCN2CCC(C)CC2)cc1	12µM*	?	13µM*	-24%	8	?
O=c1c(S(=O)(=O)c2ccc(Cl)cc2)cn(Cc2ccccc2)c2ccc(F)cc12	?	?	?	-2%	-1	-11%
Cc1nnc(N2C(=O)c3oc4ccccc4c(=O)c3C2c2ccc(Cl)cc2)s1 (configuration not stated)	-24%	nt	-22%	nt	nt	nt
CCn1c(=N)c(C(=O)NC2CCCC2)cc2c(=O)n3cc(C)ccc3nc21	1%	nt	-6%	nt	nt	nt
COc1ccc(CN2CCN(Cc3ccc(Br)cc3)CC2)c(OC)c1OC	16µM*	-14%	?	3%	-5	-15%

High-throughput results as filed in PubChem.
